In PubChem BioAssay AID1159580 (chemical genetic matrix, 2015):
Several values for one entry are separate records, joined by “and”; a condition that tells them apart may be missing. Equal values may be shown once. Screen size: about 5,500 compounds; about 2,000 (36%) were called active. Roughly 18% stayed inconclusive and do not appear here. No stated cut-off is given here; in the data, active means normalized growth mostly below about 0.91 (no sharp cut-off); inconclusive means no clear call, values can overlap the other calls; inactive means mostly above about 0.92. This is one part of the list.

Assay: chemical genetic growth profiling, strain panel (AID 1159580);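 further: tested at 20 µM; growth read once vehicle control cultures reached saturation at 30 °C; 1 = growth at the plate median or of vehicle wells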
Details: S. cerevisiae deletion strains, growth OD

Measured: normalized growth

CC(=O)Oc1c(C)c(C)c2c(c1C)CCC(C)(CCCC(C)CCCC(C)CCCC(C)C)O2 (stereo unspecified)
inactive: locus YAL021C, strain ccr4, stronger effect = lower value 1 | locus YAL026C, strain drs2, stronger effect = lower value 0.982 | locus YAL030W, strain snc1, stronger effect = lower value 0.976 | locus YBL061C, strain skt5, stronger effect = lower value 0.995 | locus YBR009C, strain hhf1, stronger effect = lower value 0.957 | locus YBR021W, strain FUR4, stronger effect = lower value 1.03 | locus YBR023C, strain chs3, stronger effect = lower value 0.99 | locus YBR171W, strain sec66, stronger effect = lower value 1 | locus YBR229C, strain ROT2, stronger effect = lower value 1.02 | locus YBR231C, strain swc5, stronger effect = lower value 0.995 | locus YBR279W, strain paf1, stronger effect = lower value 0.985 | locus YCL011C, strain gbp2, stronger effect = lower value 0.975 | locus YCL016C, strain dcc1, stronger effect = lower value 0.985 | locus YCL029C, strain bik1, stronger effect = lower value 0.995 | locus YCL061C, strain MRC1, stronger effect = lower value 0.998 | locus YCL069W, strain vba3, stronger effect = lower value 0.982 | locus YCR088W, strain abp1, stronger effect = lower value 0.978 | locus YDL005C, strain med2, stronger effect = lower value 0.979 | locus YDL035C, strain GPR1, stronger effect = lower value 1.01 | locus YDL040C, strain nat1, stronger effect = lower value 0.98 | locus YDL074C, strain BRE1, stronger effect = lower value 1 | locus YDL101C, strain DUN1, stronger effect = lower value 1.03 | locus YDL134C, strain PPH21, stronger effect = lower value 1.02 | locus YDL185W, strain tfp1, stronger effect = lower value 0.983 | locus YDL192W, strain arf1, stronger effect = lower value 1.01 | locus YDR001C, strain nth1, stronger effect = lower value 0.98 | locus YDR069C, strain doa4, stronger effect = lower value 0.983 | locus YDR101C, strain arx1, stronger effect = lower value 0.983 | locus YDR137W, strain rgp1, stronger effect = lower value 0.961 | locus YDR150W, strain NUM1, stronger effect = lower value 1.02 | locus YDR159W, strain sac3, stronger effect = lower value 0.968 | locus YDR162C, strain NBP2, stronger effect = lower value 1.03 | locus YDR195W, strain ref2 0.946 | locus YDR297W, strain sur2, stronger effect = lower value 0.987 | locus YDR318W, strain mcm21, stronger effect = lower value 1.01 | locus YDR334W, strain swr1, stronger effect = lower value 0.988 | locus YDR335W, strain msn5, stronger effect = lower value 0.993 | locus YDR388W, stronger effect = lower value 0.992 | locus YDR392W, strain spt3, stronger effect = lower value 1.03 | locus YDR502C, strain sam2, stronger effect = lower value 0.991 | locus YEL003W, strain gim4, stronger effect = lower value 0.983 | locus YEL037C, strain rad23, stronger effect = lower value 0.985 | locus YEL061C, strain CIN8 (second series), stronger effect = lower value 0.975 | locus YEL061C, strain CIN8, stronger effect = lower value 1.01 | locus YER015W, strain faa2, stronger effect = lower value 0.984 | locus YER016W, strain bim1, stronger effect = lower value 0.992 | locus YER110C, stronger effect = lower value 0.99 | locus YER111C, strain swi4, stronger effect = lower value 0.985 | locus YER155C, strain BEM2 (second series), stronger effect = lower value 1.01 | locus YER155C, strain BEM2, stronger effect = lower value 1.01 | locus YER167W, strain BCK2, stronger effect = lower value 1.02 | locus YFR010W, strain ubp6, stronger effect = lower value 0.981 | locus YGL078C, strain dbp3, stronger effect = lower value 0.993 | locus YGL086W, strain mad1, stronger effect = lower value 0.991 | locus YGL167C, strain pmr1, stronger effect = lower value 0.971 | locus YGL173C, strain kem1, stronger effect = lower value 0.99 | locus YGL227W, strain vid30, stronger effect = lower value 0.974 | locus YGL240W, strain doc1, stronger effect = lower value 1 | locus YGL248W, strain PDE1, stronger effect = lower value 1.03 | locus YGL253W, strain hxk2, stronger effect = lower value 0.977 | locus YGR078C, strain PAC10, stronger effect = lower value 1.03 | locus YGR135W, strain pre9, stronger effect = lower value 1.01 | locus YGR229C, strain SMI1, stronger effect = lower value 1.01 | locus YGR252W, strain gcn5, stronger effect = lower value 0.978 | locus YHR013C, strain ard1, stronger effect = lower value 0.949 | locus YHR027C, strain rpn1, stronger effect = lower value 0.989 | locus YHR030C, strain SLT2, stronger effect = lower value 1.02 and 1 | locus YHR079C, strain IRE1 (second series), stronger effect = lower value 1 | locus YHR079C, strain IRE1, stronger effect = lower value 0.964 | locus YHR094C, strain hxt1, stronger effect = lower value 0.989 | locus YHR129C, strain ARP1, stronger effect = lower value 1.02 | locus YHR142W, strain chs7, stronger effect = lower value 0.987 | locus YHR200W, strain rpn10, stronger effect = lower value 0.989 | locus YIL066C, strain RNR3, stronger effect = lower value 1.03 | locus YIL073C, strain SPO22, stronger effect = lower value 0.994 | locus YIL125W, strain kgd1, stronger effect = lower value 0.991 | locus YIR030C, strain dcg1, stronger effect = lower value 1.01 | locus YJL092W, strain hpr5, stronger effect = lower value 0.98 | locus YJL095W, strain BCK1 (second series), stronger effect = lower value 0.991 | locus YJL095W, strain BCK1, stronger effect = lower value 1.05 and 0.989 | locus YJL115W, strain asf1, stronger effect = lower value 1 | locus YJL129C, strain trk1, stronger effect = lower value 0.987 | locus YJL134W, strain LCB3, stronger effect = lower value 1.02 | locus YJL154C, strain vps35, stronger effect = lower value 0.989 | locus YJL164C, strain tpk1, stronger effect = lower value 0.995 | locus YJL166W, strain qcr8, stronger effect = lower value 0.989 | locus YJL168C, strain set2, stronger effect = lower value 1 | locus YJL187C, strain SWE1 (second series), stronger effect = lower value 1.02 | locus YJL187C, strain SWE1, stronger effect = lower value 0.991 | locus YJR043C, strain POL32, stronger effect = lower value 1.03 | locus YJR066W, strain TOR1, stronger effect = lower value 0.945 | locus YKL009W, strain mrt4, stronger effect = lower value 1.01 | locus YKL068W, stronger effect = lower value 1.01 | locus YKL085W, strain MDH1 (second series), stronger effect = lower value 0.997 | locus YKL085W, strain MDH1, stronger effect = lower value 0.997 | locus YKL160W, strain elf1, stronger effect = lower value 1 | locus YKL190W, strain CNB1, stronger effect = lower value 1.02 | locus YKR001C, strain vps1, stronger effect = lower value 0.999 | locus YKR026C, strain gcn3, stronger effect = lower value 0.976 | locus YKR091W, strain srl3, stronger effect = lower value 0.977 | locus YLL001W, strain dnm1, stronger effect = lower value 0.99 | locus YLL026W, stronger effect = lower value 0.98 | locus YLL041C, strain sdh2, stronger effect = lower value 0.992 | locus YLR027C, strain aat2, stronger effect = lower value 0.99 | locus YLR039C, strain RIC1, stronger effect = lower value 1.08 | locus YLR058C, strain SHM2, stronger effect = lower value 1.03 | locus YLR102C, strain apc9, stronger effect = lower value 0.993 | locus YLR113W, strain HOG1, stronger effect = lower value 0.949 | locus YLR221C, strain rsa3, stronger effect = lower value 1 | locus YLR258W, strain gsy2, stronger effect = lower value 0.97 | locus YLR262C, strain YPT6 (second series), stronger effect = lower value 0.989 | locus YLR262C, strain YPT6, stronger effect = lower value 1.09 | locus YLR268W, strain sec22, stronger effect = lower value 0.984 | locus YLR320W, strain mms22, stronger effect = lower value 0.984 | locus YLR330W, strain CHS5, stronger effect = lower value 1.02 | locus YLR342W, strain FKS1 (second series), stronger effect = lower value 1.04 | locus YLR342W, strain FKS1, stronger effect = lower value 0.979 | locus YLR357W, strain rsc2, stronger effect = lower value 1.01 | locus YLR370C, strain arc18, stronger effect = lower value 1 | locus YLR371W, strain rom2, stronger effect = lower value 0.981 | locus YLR384C, strain iki3, stronger effect = lower value 0.991 | locus YLR418C, strain cdc73, stronger effect = lower value 1.01 | locus YML016C, strain PPZ1, stronger effect = lower value 1.02 | locus YML032C, strain rad52, stronger effect = lower value 1.01 | locus YML120C, strain ndi1, stronger effect = lower value 1.01 | locus YML124C, strain tub3, stronger effect = lower value 0.991 | locus YMR058W, strain fet3, stronger effect = lower value 1.01 | locus YMR078C, strain ctf18, stronger effect = lower value 1 | locus YMR125W, strain sto1, stronger effect = lower value 1 | locus YMR129W, stronger effect = lower value 0.975 | locus YMR205C, strain PFK2, stronger effect = lower value 0.96 | locus YMR223W, strain ubp8, stronger effect = lower value 1.01 | locus YMR231W, strain pep5, stronger effect = lower value 0.976 | locus YMR307W, strain GAS1, stronger effect = lower value 1.07 | locus YNL067W, strain RPL9B, stronger effect = lower value 1.03 | locus YNL071W, strain lat1, stronger effect = lower value 1 | locus YNL183C, strain NPR1, stronger effect = lower value 0.949 | locus YNL209W, strain ssb2, stronger effect = lower value 0.986 | locus YNL233W, strain BNI4, stronger effect = lower value 1.01 | locus YNL248C, strain rpa49, stronger effect = lower value 1.05 | locus YNL250W, strain rad50, stronger effect = lower value 1 | locus YNL271C, strain bni1, stronger effect = lower value 0.995 | locus YNL298W, strain CLA4, stronger effect = lower value 0.995 | locus YNL307C, strain MCK1, stronger effect = lower value 0.987 | locus YNL322C, strain KRE1 (second series), stronger effect = lower value 0.99 | locus YNL322C, strain KRE1, stronger effect = lower value 1.02 | locus YNR049C, strain mso1, stronger effect = lower value 0.986 | locus YNR052C, strain pop2, stronger effect = lower value 0.984 | locus YOL012C, strain htz1 0.81 | locus YOL147C, strain pex11, stronger effect = lower value 0.991 | locus YOR001W, strain rrp6, stronger effect = lower value 1.01 | locus YOR061W, strain CKA2, stronger effect = lower value 1.03 | locus YOR069W, strain VPS5, stronger effect = lower value 1.01 | locus YOR070C, strain gyp1, stronger effect = lower value 0.988 | locus YOR080W, strain dia2, stronger effect = lower value 0.992 | locus YOR083W, strain WHI5, stronger effect = lower value 1.01 | locus YOR106W, strain vam3, stronger effect = lower value 0.977 | locus YOR136W, strain idh2, stronger effect = lower value 0.98 | locus YOR144C, strain elg1, stronger effect = lower value 0.986 | locus YOR184W, strain ser1, stronger effect = lower value 0.99 | locus YOR231W, strain MKK1, stronger effect = lower value 0.978 | locus YOR265W, strain rbl2, stronger effect = lower value 0.988 | locus YOR270C, strain vph1, stronger effect = lower value 0.976 | locus YOR290C, strain snf2, stronger effect = lower value 1.01 | locus YOR316C, strain cot1, stronger effect = lower value 0.997 | locus YPL051W, strain arl3, stronger effect = lower value 1.01 | locus YPL078C, strain atp4, stronger effect = lower value 0.995 | locus YPL106C, strain sse1, stronger effect = lower value 1.05 | locus YPL240C, strain hsp82, stronger effect = lower value 0.995 | locus YPL241C, strain CIN2, stronger effect = lower value 1.02 | locus YPL256C, strain CLN2, stronger effect = lower value 1.05 | locus YPR119W, strain clb2, stronger effect = lower value 0.995 | locus YPR141C, strain kar3, stronger effect = lower value 1 | locus YPR163C, strain tif3, stronger effect = lower value 0.991 | locus YPR167C, strain met16, stronger effect = lower value 0.995 | strain wtn01, stronger effect = lower value 0.977
